In PubChem BioAssay AID2685 (National Center for Advancing Translational Sciences (NCATS), 2010):
The campaign covered roughly 320,000 compounds. About 2,100 (0.66%) were called active. Roughly 53% stayed inconclusive and do not appear here. Calls come from the whole dose curve; as a rule, active = well fitted inhibition curve with a large enough effect in the signal ratio, with a control signal flat (not every such curve was filed as active); inconclusive = small, poorly fitted or top-dose-only effect, or effect the other way, or a change in a side signal; inactive = flat fitted curve, though single readings scatter; the % refers to the signal ratio. Only a selection was taken, and actives are over-represented in it overall.
Potency is the fitted concentration of half-maximal effect.

Assay: qHTS Assay for Lipid Storage Modulators in Drosophila S3 Cells;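 for cell number change: cells counted by Cell Tracker Red CMTPX staining in the red channel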
Conditions: BODIPY lipid droplet fluorescence, 18-24 h, cells fed with added oleic acid; cell number change: measured here: cell count max response; series mostly up to 46.1 µM
Procedure, shortened: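 Laser-scanning cytometry quantifies lipid droplet accumulation (500–530 nm total intensity; droplet/cell object ratio) in oleic acid-fed (400 uM added) Drosophila S3 cells treated with a concentration series. 20 uM Triacsin C defined 100% inhibition.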
For `Cc1ccc(Cl)cc1NC(=O)CNC(=O)N1CC(=O)Nc2ccccc21`, the Potency was “inactive” and the cell number change was -12.7%. In the case of `O=C(COc1ccc([N+](=O)[O-])cc1)Nc1ccc(N2CCN(C(=O)c3ccco3)CC2)cc1`, the Potency is reported as 2.06 µM (active) and the cell number change is reported as -6.49%. For `CN(C(=O)COC(=O)c1ccc2c(c1)NC(=O)CS2)C1CCS(=O)(=O)C1` (stereo unspecified), the Potency was “inactive” and the cell number change was 4.6%. For `O=C(N/N=C/c1cccc2ccccc12)c1cccc(F)c1`, the Potency was 11.2 µM (active) and the cell number change was -0.111%. With `CSc1ccccc1NC(=O)CN(c1cc(C)cc(C)c1)S(C)(=O)=O` the Potency was “inactive”. In the case of `CC(=Nc1ccc(Br)cc1)c1sc2ccccc2c1O`, the Potency is reported as “inactive”. With `C=CCNc1nc(C(=O)OCC(=O)c2ccccc2)cs1` the Potency was “inactive” and the cell number change was 16.2%. With `OC[C@H]1O[C@@H](O[C@@H]2[C@@H](CO)O[C@@](O)(CO)[C@H]2O)[C@H](O)[C@@H](O)[C@H]1O` the Potency was “inactive”. In the case of `CC(C)C(=O)Nc1ccccc1-c1nc2ccccc2[nH]c1=O`, the Potency is reported as “inactive” and the cell number change is reported as -27.6%. With `CCNC(=S)N1CCc2cc(OC)c(OC)cc2C1COc1ccc(OC)cc1` (stereo unspecified) the Potency was “inactive” and the cell number change was -7.02%. With `O=C(CSc1nc2ccccc2[nH]1)N1CCCCC1` the Potency was “inactive” and the cell number change was 1.09%. In the case of `COc1ccc(NC(=O)Nc2ccc(CC(=O)O)cc2)cc1`, the Potency is reported as 0.116 µM (active) and the cell number change is reported as -22.2%. In the case of `Cn1c(=O)oc2cc(S(=O)(=O)N3CCCCC3)ccc21`, the Potency is reported as “inactive” and the cell number change is reported as 4.27%. In the case of `CO/N=C/CC(=O)Nc1ccc(F)cc1F`, the Potency is reported as “inactive” and the cell number change is reported as 16.8%. For `O=C(NCCN1C(=O)S/C(=C\c2ccc(Cl)c([N+](=O)[O-])c2)C1=O)C1=COCCO1`, the Potency was “inactive” and the cell number change was 12.4%. In the case of `COC(=O)c1ccc(Cc2ccc(C(=O)OC)o2)o1`, the Potency is reported as “inactive” and the cell number change is reported as 11%. In the case of `CCOC(=O)[C@H]1[C@H]2COc3ccc(C)cc3[C@@H]2N2C(=O)c3cc(F)ccc3NC(=O)[C@@]12C`, the Potency is reported as “inactive” and the cell number change is reported as -22.1%. For `c1ccc(CN(Cc2ccco2)C(c2ccncc2)c2nnnn2C2CCCC2)cc1` (stereo unspecified), the Potency was “inactive”. With `CCOc1ccccc1CNC(=O)CCC(=O)N1Cc2ccccc2Oc2ncccc21` the Potency was “inactive” and the cell number change was -10.6%. For `COc1ccccc1CNC(=O)c1sccc1-c1ccccc1`, the Potency was “inactive” and the cell number change was 7.94%. In the case of `CC(C)(C)n1nc2c(c1NC(=O)c1ccco1)CS(=O)C2` (stereo unspecified), the Potency is reported as 29.1 µM (active) and the cell number change is reported as -3.33%. For `CC(C)Nc1nc(NC(C)C)nc(SCC(N)=O)n1`, the Potency was “inactive” and the cell number change was -10.2%. For `CCOc1ccc(S(=O)(=O)N2CCCC(C(=O)N3CCOCC3)C2)cc1Cl` (stereo unspecified), the Potency was “inactive” and the cell number change was 16.4%. With `Cc1cc(C)cc(OCC(=O)OCC(=O)NCc2ccco2)c1` the Potency was 23.1 µM (active) and the cell number change was 10.8%. With `CC(C)(C)c1ccc(/C=N/NC(=O)C2CCCC2)cc1` the Potency was “inactive” and the cell number change was -15.9%. In the case of `COc1ccc(C(=O)Oc2cc(/C=N/NS(=O)(=O)c3ccccc3)ccc2OC)cc1`, the Potency is reported as “inactive” and the cell number change is reported as -2.45%. With `NC(=O)N/N=C/c1cn(-c2ccccc2)nc1-c1ccccc1` the Potency was “inactive” and the cell number change was 15.1%. In the case of `CCC(C)(C)NC(=O)CN(Cc1cccs1)C(=O)C(=O)Nc1ccc2c(c1)OCCO2`, the Potency is reported as “inactive” and the cell number change is reported as 3.41%. With `CCn1c(SCC(=O)Nc2ccc(C(C)=O)cc2)nnc1C1CC1` the Potency was “inactive” and the cell number change was 13.3%. With `COc1ccc(CCN(C)CC(O)COC(c2ccc(F)cc2)c2ccc(F)cc2)cc1OC` (stereo unspecified) the Potency was “inactive” and the cell number change was -8.84%. With `COc1cccc(NC(=O)CSc2nnnn2C2CCCC2)c1` the Potency was 8.2 µM (active) and the cell number change was -5.13%. For `CCC(Sc1nc2ccc(C)cc2[nH]1)C(=O)O` (stereo unspecified), the Potency was 14.6 µM (active) and the cell number change was 14.5%. For `COC(=O)/C=C1\NCCNC1=O`, the Potency was “inactive” and the cell number change was 9.92%. With `O=C(CCN1C(=O)/C(=C/c2ccccc2F)SC1=S)NC1C=CS(=O)(=O)C1` (stereo unspecified) the Potency was “inactive”. In the case of `O=C(CNS(=O)(=O)c1cccc2nonc12)NCc1ccc(F)cc1`, the Potency is reported as “inactive”. With `COc1ccc(C2CC(c3cccs3)=NN2C(=O)COC(=O)C2CCCCC2)cc1OC` (stereo unspecified) the Potency was “inactive”. With `CCS(=O)(=O)c1nc(S(=O)(=O)c2ccc(C)cc2)c(NCc2ccccn2)s1` the Potency was “inactive” and the cell number change was 2.5%. In the case of `COc1cc(NS(=O)(=O)c2ccc(NC(=S)NC(=O)c3ccco3)cc2)nc(OC)n1`, the Potency is reported as “inactive” and the cell number change is reported as -18.5%. In the case of `CN(C)CCCNCCCNC(=O)/C(=N\O)c1ccccn1`, the Potency is reported as “inactive” and the cell number change is reported as 11.1%. With `COC(=O)c1sccc1NS(=O)(=O)c1ccccc1[N+](=O)[O-]` the Potency was “inactive” and the cell number change was -10.5%. With `CC(Oc1cc2oc(=O)c3c(c2cc1Cl)CCC3)C(=O)N1C[C@H]2C[C@@H](C1)c1cccc(=O)n1C2` (stereo partly specified) the Potency was “inactive” and the cell number change was 18.9%. For `CCOC(=O)C(C)(C)N(Cc1ccc(C)cc1)S(=O)(=O)c1ccc(Cl)c([N+](=O)[O-])c1`, the Potency was “inactive” and the cell number change was -25.3%. In the case of `Cc1ccc(CNC(=O)CN2C(=O)c3ccccc3S2(=O)=O)cc1`, the Potency is reported as “inactive” and the cell number change is reported as 20.7%. With `Cc1ccc(S(=O)(=O)N2CCCN(S(=O)(=O)c3ccc(C)cc3)CC2)cc1` the Potency was “inactive” and the cell number change was -15.5%. For `O=[N+]([O-])c1ccc(Oc2ccc(/C=N/O)cc2)nc1`, the Potency was “inactive” and the cell number change was -1.55%. For `CC(=O)N1CCc2cc(Br)cc(S(=O)(=O)NCCCN3CCC(C)CC3)c21`, the Potency was “inactive” and the cell number change was 6.06%. For `FC(F)(F)c1nnc(-c2ccccc2)nc1N1CCOCC1`, the Potency was “inactive”.
